# Inconclusive results are not listed. A call without a number means that no potency is given here. The source made the active and inactive calls. Calls come from the whole dose curve; as a rule, active = well fitted inhibition curve with a large enough effect in the main read-out, with a control signal flat; inconclusive = small, poorly fitted or top-dose-only effect, or a change in a side signal; inactive = flat fitted curve, though single readings scatter.
# Target: Neuropeptide S receptor (Homo sapiens) (UniProt Q6W5P4)
# Sequence (Q6W5P4 whole entry, looked up): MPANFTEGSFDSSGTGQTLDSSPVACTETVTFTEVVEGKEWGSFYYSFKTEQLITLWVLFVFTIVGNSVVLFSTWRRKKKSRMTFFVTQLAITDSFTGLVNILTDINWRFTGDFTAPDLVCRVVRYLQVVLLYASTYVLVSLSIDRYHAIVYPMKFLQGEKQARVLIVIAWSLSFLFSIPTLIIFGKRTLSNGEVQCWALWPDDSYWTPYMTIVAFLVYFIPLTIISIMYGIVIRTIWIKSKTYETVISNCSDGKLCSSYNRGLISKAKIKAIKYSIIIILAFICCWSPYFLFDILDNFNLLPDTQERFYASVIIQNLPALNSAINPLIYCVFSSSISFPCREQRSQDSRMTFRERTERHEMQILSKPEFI
# Test: Confirmation Concentration-Response Assay for Antagonists of the Neuropeptide S Receptor: cAMP Signal Transduction
# Settings: CHO-NPSR cells, cAMP TR-FRET, antagonist mode; series mostly up to 22.3 µM
# In short: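 LANCE TR-FRET cAMP read-out: 665/620 nm emission ratio, with the 620 nm donor channel also reported, after 2 h RT detection. Stably transfected CHO-NPSR cells got compound titrations and 100 nM NPS in stimulation reagent for 60 min at 37C. IC50 came from Hill fits.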
# Potency is the fitted concentration of half-maximal effect.
row,Compound,Potency
1,CC1C(c2ccccc2)N(C)C(c2ccccc2)CC1(O)c1ccccc1 (configuration not stated),inactive
2,CN(C)c1ccc(N2CN=C3SCC(=O)N3C2)cc1,inactive
3,COc1ccc(-c2cc(N)n(S(=O)(=O)c3c(F)c(F)c(F)c(F)c3F)n2)cc1OC,7.08 µM (active)
4,Cc1nc(NC(=S)Nc2ccccc2)sc1C,inactive
5,CCSc1nc2c(c(=O)n1Cc1ccccc1)SC(C)C2 (configuration not stated),inactive
6,COc1ccccc1C1c2c(ncn(-c3ccccc3)c2=N)Oc2ccc3ccccc3c21 (configuration not stated),17.8 µM (active)
7,N=c1c2c(ccn1Cc1ccccc1)Oc1ccc3ccccc3c1C2c1ccccc1 (configuration not stated),2 µM (active)
8,N#Cc1c(-c2ccccc2)c(-c2ccccc2)nn(CC(=O)NNC(=O)Nc2ccc(Cl)c(Cl)c2)c1=O,inactive
9,CC1=C/C(=N\NC(=S)Nc2cccnc2)CC(C)(C)C1,inactive
10,CN(C)c1nc(=Nc2cccc(Cl)c2)ss1,inactive
11,CCC(C)n1c(=O)c(C(=O)Nc2ccccc2S(N)(=O)=O)c(O)c2ccccc21 (configuration not stated),inactive
12,CCOc1ccc(N2C(=O)CC(NCCc3ccncc3)C2=O)cc1 (configuration not stated),inactive
13,C=CCn1c(SCCN2C(=O)c3ccccc3C2=O)nc2scc(-c3ccccc3)c2c1=O,inactive
14,CCOC(=O)c1cnc(-n2nc(C)cc2C)nc1NC1CCCC1,inactive
15,Brc1ccc(CSc2ncn[nH]2)cc1,inactive
16,COC(=O)c1ccc(C(=O)OC)c(NC(=O)CSc2cccc[n+]2[O-])c1,inactive
17,CCOC(=O)c1cnc(-n2nc(C)cc2C)nc1Nc1ccc(C)cc1,inactive
18,Cc1ccc(-n2ncc3c(NCc4ccc5c(c4)OCO5)ncnc32)c(C)c1,inactive
19,O=[N+]([O-])c1ccc(N=Nc2ccc(O)cc2O)cc1,inactive

row,Compound,Potency
1,CCn1cc(C(=O)NCC2CCCO2)c(=O)c2cc(S(=O)(=O)N3CCCCCC3)ccc21 (configuration not stated),inactive
2,CN(C)C(=O)Oc1cccc([N+](C)(C)C)c1,inactive
3,Cc1ccc(/C=C2\SC(=S)N(CC(=O)Nc3ncc(Cc4ccccc4Cl)s3)C2=O)cc1,inactive
4,Cc1nnc(NC(=O)c2cccc(S(=O)(=O)N3CCc4ccccc43)c2)s1,inactive
5,COc1ccc(N=C2S/C(=C\c3ccc(N4CCOCC4)o3)C(=O)N2CCc2c[nH]c3ccccc23)cc1,2.24 µM (active)
6,C(=C\c1ccccc1)/C=N/N1CCN(c2ccccn2)CC1,inactive
7,CC1(C)Cc2c(c(N3CCOCC3)nc3sc4c(NCC5CCCO5)nnnc4c23)CS1 (configuration not stated),inactive
8,N=C1c2ccccc2CN1c1ccc(N2CCOCC2)c(S(=O)(=O)Nc2ccc(Cl)cc2)c1,4.47 µM (active)
9,N#Cc1cnn(-c2ncnc3sc4c(c23)CCCC4)c1N,inactive
10,Cc1cc(C)n(-c2nc(Nc3ccccc3C(F)(F)F)nc(-n3nc(C)cc3C)n2)n1,11.2 µM (active)
11,COc1cccc(N2CCN(c3ncnc4c3[nH]c3ccc(F)cc34)CC2C)c1 (configuration not stated),5.62 µM (active)
12,COC(=O)/C(=C1/Oc2cc(C)oc(=O)c2S1)C(F)(F)F,inactive
13,Cc1cc(N/N=C/c2ccccc2[N+](=O)[O-])nc(-n2nc(C)cc2C)n1,inactive
14,N=c1c2c(ccn1-c1ccccc1)Oc1ccc3ccccc3c1C2c1ccccc1 (configuration not stated),2.51 µM (active)
15,C=CCNC(=O)/C(C#N)=C/c1cn(-c2ccccc2)nc1-c1ccc(OC)c([N+](=O)[O-])c1,inactive
16,O=C(CSC1=NCCS1)Nc1ccnc2ccccc12,inactive
17,NC(=O)OCC(COC(N)=O)c1ccccc1,inactive
18,O=C1Nc2ccc(S(=O)(=O)N3CCCC3C(=O)O)c3cccc1c23 (configuration not stated),inactive

# Reference: PubChem BioAssay AID1491 (National Center for Advancing Translational Sciences (NCATS), 2009)
